{
  "source": "the OligoGym collection",
  "data": [
    {"biological_target": "PCDHA4", "assay": "pooled miR-30 sensor sort-seq; sequence = guide strand", "details": "shRNA", "values": [
      {"sequence": "TTCCTCAGTTGTCTGCAGCTGA", "sensor-assay potency score (higher = more potent)": 0.537},
      {"sequence": "TTGTGTTGCTGGGAACACCGGC", "sensor-assay potency score (higher = more potent)": -0.469},
      {"sequence": "TTCTACTTCCACAATAACTCTA", "sensor-assay potency score (higher = more potent)": 0.0225},
      {"sequence": "TTCAAAGTCAATATATCCCTTT", "sensor-assay potency score (higher = more potent)": 0.476}
    ]},
    {"biological_target": "PCDHGA11", "assay": "pooled miR-30 sensor sort-seq; sequence = guide strand", "details": "shRNA", "values": [
      {"sequence": "TTTAGAAGAGCAATCACTGTAC", "sensor-assay potency score (higher = more potent)": 0.556},
      {"sequence": "TTCTCCAGAATCTTGATCTTGC", "sensor-assay potency score (higher = more potent)": 0.227},
      {"sequence": "TATCTCCACTTCGTCCTCCTGG", "sensor-assay potency score (higher = more potent)": -0.661},
      {"sequence": "TTGAATTTCCATCTCATAGAAT", "sensor-assay potency score (higher = more potent)": -0.931},
      {"sequence": "ACAGTGATCAACATCGTCGTGG", "sensor-assay potency score (higher = more potent)": -0.0572},
      {"sequence": "TCAATTTGTAATAATTTCCATA", "sensor-assay potency score (higher = more potent)": -0.421},
      {"sequence": "TTGTCCACCGCAACCACCTTGG", "sensor-assay potency score (higher = more potent)": -0.673},
      {"sequence": "TTTTCTGGAACACTCACGCGAT", "sensor-assay potency score (higher = more potent)": -0.577},
      {"sequence": "TCTTGTTGCCATTGCCACCTGC", "sensor-assay potency score (higher = more potent)": -0.107},
      {"sequence": "TAAAACAGGAGACTTGACCATT", "sensor-assay potency score (higher = more potent)": -0.606},
      {"sequence": "TATATTGTAGCTCTGGACCAAC", "sensor-assay potency score (higher = more potent)": -0.9},
      {"sequence": "TAGCTCTGGACCAACTCCCTGT", "sensor-assay potency score (higher = more potent)": 0.0165},
      {"sequence": "TTTGTCCACCGCAACCACCTTG", "sensor-assay potency score (higher = more potent)": -1.17}
    ]},
    {"biological_target": "PCP2", "assay": "pooled miR-30 sensor sort-seq; sequence = guide strand", "details": "shRNA", "values": [
      {"sequence": "TTTCTGTGCTCCGTCCTTGGAC", "sensor-assay potency score (higher = more potent)": -1.03},
      {"sequence": "TGAAGAAGCCCTCCTGGTCTGG", "sensor-assay potency score (higher = more potent)": -1.06},
      {"sequence": "TTGCAGTGAACAGCGCTGTCCC", "sensor-assay potency score (higher = more potent)": -0.308},
      {"sequence": "TGTCACACGTTGGTCATCCATG", "sensor-assay potency score (higher = more potent)": -1.21},
      {"sequence": "TCCATGAGGCTGTCCATCTCGG", "sensor-assay potency score (higher = more potent)": -1.39},
      {"sequence": "TGAACAGCGCTGTCCCTCCATC", "sensor-assay potency score (higher = more potent)": -1.32},
      {"sequence": "ACACGTTGGTCATCCATGCGGC", "sensor-assay potency score (higher = more potent)": -0.873},
      {"sequence": "ATGAGGCTGTCCATCTCGGGGG", "sensor-assay potency score (higher = more potent)": -1.33},
      {"sequence": "TGACTGTCACACGTTGGTCATC", "sensor-assay potency score (higher = more potent)": -1.61},
      {"sequence": "TTGGTGGTCTGGCCCGGCCCGG", "sensor-assay potency score (higher = more potent)": -1.82},
      {"sequence": "TCGTTTCTGTGCTCCGTCCTTG", "sensor-assay potency score (higher = more potent)": -0.435},
      {"sequence": "TTCTGTGCTCCGTCCTTGGACC", "sensor-assay potency score (higher = more potent)": -1.15}
    ]},
    {"biological_target": "PCSK5", "assay": "pooled miR-30 sensor sort-seq; sequence = guide strand", "details": "shRNA", "values": [
      {"sequence": "ATAGCTGATACTACAGCTCTGC", "sensor-assay potency score (higher = more potent)": -0.314},
      {"sequence": "TTGATTTGTCGGTCTGTGCTCT", "sensor-assay potency score (higher = more potent)": 0.6},
      {"sequence": "TTTTGCTTCAACCATGTCCGTG", "sensor-assay potency score (higher = more potent)": -0.77},
      {"sequence": "TTTTGCAGGATTTGTATCCATT", "sensor-assay potency score (higher = more potent)": -1.05},
      {"sequence": "TTGATGAATCCGTACTTGCTGG", "sensor-assay potency score (higher = more potent)": -0.268},
      {"sequence": "TTTGACACATTCCTAAGTCTAA", "sensor-assay potency score (higher = more potent)": -0.793},
      {"sequence": "TTGTCTTGATTTGTCGGTCTGT", "sensor-assay potency score (higher = more potent)": 0.944},
      {"sequence": "TTCCATTGAAATGAAACTGTGG", "sensor-assay potency score (higher = more potent)": -0.149},
      {"sequence": "TTTGCTTCAACCATGTCCGTGA", "sensor-assay potency score (higher = more potent)": 0.588},
      {"sequence": "TTGTACAGTTCTTGAATCCTGG", "sensor-assay potency score (higher = more potent)": -0.113},
      {"sequence": "TTGAAAGCAATTCCGACTGTGC", "sensor-assay potency score (higher = more potent)": -0.25}
    ]}
  ]
}
